Most compounds without a hit are left out; they make up all but 8.8% or so of the library.
HT1080NT lethal: kills 2HG-producing HT-1080-NT fibrosarcoma cells; HT-1080-NT fibrosarcoma viability, CellTiter-Glo ATP luminescence, 48 h; Potency, µM (series often up to 46.1 µM), for the others: at the highest dose activity, negative = less viability, most hits filed as cytotoxic; 1.6% of 360,000 active; AID 686970;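 note: NT is the 2HG producing partner of a matched IDH1 knockdown line; potency is the fitted concentration of half-maximal effect; 0% = DMSO-treated cells and -100% = media-only wells without cells; nearly all actives have a fitted effect of over 55% in size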
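A 48-hour cytotoxicity screen used HT-1080-NT cells plated 2 hours before compound delivery. ATP-based CellTiter-Glo luminescence measured viability, normalized to DMSO and no-cell controls.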
KB-V1 cytotox: KB-V1 MDR subline cytotoxicity. 3.4% of 400,000 active. KB-V1 MDR cells viability, CellTiter-Glo, 72 h. Potency, µM (top dose mostly 46.1 µM), most hits filed as cytotoxic. AID 1347076; note: potency is the fitted concentration of half-maximal effect; nearly all actives have a fitted effect of over 60% in size
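KB-V1 MDR subline cells in DMEM (phenol-red free, 10% FBS) exposed to compounds in qHTS concentration series for 72 h at 37 degrees C. Viability read by CellTiter-Glo luminescence; concentration-effect curves fitted after normalization and correction.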
KB-3-1 tox: kills parental KB-3-1 adenocarcinoma cells. Potency, µM (titrated, usually from 46.1 µM), usual class: cytotoxic. KB-3-1 viability, CellTiter-Glo ATP luminescence, 72 h. 1.4% of 400,000 active; note: potency is the fitted concentration of half-maximal effect; nearly all actives have a fitted effect of over 60% in size
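Parental KB-3-1 viability, qHTS format: 72 h compound exposure, 37 °C; CellTiter-Glo; media-only wells and DMSO plates as controls; concentration-effect fits on corrected data.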
HT1080 IDH1KD tx: toxicity to HT-1080 IDH1 knockdown cells (counter line) | HT-1080 IDH1 knockdown viability, ATP luminescence, 48 h | Potency, µM (titrated, usually from 46.1 µM), without a hit: at the top dose activity, negative = toxicity, usual class: cytotoxic | 2% of 360,000 active;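 note: potency is the fitted concentration of half-maximal effect; 0% = DMSO wells and -100% = cell-free medium wells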
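Knockdown cells (IDH1KD HT-1080) received compounds 2 h after plating at 750 cells/well and were kept 48 h at 37 °C in 5% FBS RPMI. A CellTiter-Glo luminescence read gave % activity for curve fitting.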
IL-1B inflam inh: inhibitors of inflammasome signaling (IL-1 beta secretion) | THP-1 LPS/ATP IL-1B secretion, AlphaLISA, 16 h; active compounds read low | activity change, % at 57.5 µM | 4.7% of 360,000 active; in the data active = activity change below about -50%; inconclusive = mostly about -30% to -49%
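THP-1 cells pretreated 1 hr with compounds (up to 57.5 uM final), then stimulated with LPS (250 ng/mL final) plus ATP (1.25 mM final); secreted IL-1B measured by AlphaLISA after 16 hr, decreased signal indicating inhibition.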
* hit, by the source's call; i = inactive; ? = inconclusive; · = no result shown; [ ] = another dose, or the depositor's remark. Unless noted, calls come from the whole dose curve; as a rule, active = well fitted curve in the direction sought with a large enough effect; inconclusive = small, poorly fitted or top-dose-only effect, or another doubt; inactive = no such curve, though single readings can be large; an effect the other way counts as inactive or inconclusive. Unless noted, % is set by controls: 0 for no effect and ±100 for the full control effect.

SMILES	HT1080NT lethal	KB-V1 cytotox	KB-3-1 tox	HT1080 IDH1KD tx	IL-1B inflam inh
COc1ccc(CNC(=O)c2cc(S(=O)(=O)N3CCCCC3)ccc2N2CCOCC2)cc1OC	3%	23µM*	i	-11%	-29
O=C(Nc1ccccc1)OC1CCCCc2cccnc21 (stereo not drawn)	2%	i	i	-6%	-12
N#CCc1ccc(OC(=O)c2cccnc2Cl)cc1	24%	i	i	16%	-7
Cc1ccc2[nH]c(=O)c(CN(Cc3ccc4c(c3)OCO4)Cc3nnnn3Cc3ccco3)cc2c1	-19%	i	i	-17%	-59*
Cc1cc(C)c(OCCCn2ccnc2)c(C)c1	7%	i	i	2%	0
CCOCCc1nnc(NC(=O)C2CC(=O)N(CCc3ccc(F)cc3)C2)s1 (stereo not drawn)	2%	i	i	2%	37
CCOC(=O)Nc1cccc(OCC(=O)Nc2ccccc2OC)c1	8%	21µM*	i	-2%	-12
CCCCNC(=O)C[C@@H]1C[C@@]2(C(=O)OCC)CCCC=C2N(Cc2ccc3c(c2)OCO3)C1=O	-3%	i	i	-1%	-11
CCn1cc(S(=O)(=O)N2CCN(c3ccc(Cl)cc3)CC2)cn1	-5%	?	?	-7%	9
Cc1ccc(NC(=O)CN(C)C(=O)C(C)N2CCN(Cc3ccccc3C)CC2)cc1 (stereo not drawn)	-1%	9.2µM*	i	-2%	-18
CCOC(=O)C(Cc1nc(OCc2ccccc2)cc(OCc2ccccc2)n1)=NO	-21%	13µM*	21µM*	-26%	-7
CCN(c1ccccc1)S(=O)(=O)c1ccc(Cl)c(NC(=O)CN(C)C2CCN(C)CC2)c1	?	i	?	23µM*	-55*
CN(Cc1ccccc1)c1ccc(/C=C/c2sc3ccccc3[n+]2C)cc1	·	i	?	·	·
Cc1ccccc1Cn1c(C)c(C(=O)NCCC#N)sc1=O	?	i	i	2%	16
CCS(=O)(=O)c1c(Nc2ccc(F)c(Cl)c2)sc(C(=O)c2ccccc2)c1N	·	i	i	·	·
COc1cc(C(C)=O)ccc1OCC(=O)Nc1ccc(C)c(S(=O)(=O)N2CCCCCC2)c1	-22%	i	i	-22%	-59*
Cc1ccc2cc(CN(c3ccccc3)S(=O)(=O)c3ccccc3)c(=O)[nH]c2c1	-7%	i	i	0%	-24
O=C(Nc1ccccc1)N1CCC(c2nc(-c3ccc(S(=O)(=O)N4CCOCC4)cc3)no2)CC1	10µM*	4.1µM*	4.6µM*	7.9µM*	42
CC1CCN(c2ccc(NC(=O)c3ccc([N+](=O)[O-])o3)cc2)CC1	16µM*	10µM*	5.2µM*	7.3µM*	-109*
CCOc1ccc(-c2nnc(SCC(=O)NCc3ccccc3)nc2-c2ccc(OCC)c(OC)c2)cc1OC	·	i	i	·	·
COc1cc(C(=O)NCCc2sc(-c3cccc(F)c3)nc2C)cc(OC)c1OC	·	i	i	·	·
Cc1cccc(C(=O)OCC(=O)NN2C(=O)NC3(CCC(C)CC3)C2=O)c1O (stereo not drawn)	13%	i	i	11%	3
CCn1cc(/C=N/N=C2\CCC3C4CCc5cc(O)ccc5C4CC[C@]23C)c(C)n1 (stereo partly drawn)	-19%	i	i	-2%[9.24 µM]	0
CCC(C)NC(=O)CN(c1ccc(Cl)c(Cl)c1)S(C)(=O)=O (stereo not drawn)	20%	i	?	1%	-6
CCOC(=S)SCC(=O)Nc1nc(-c2ccc(Br)cc2)cs1	7.3µM*	5.8µM*	5.2µM*	6.5µM*	-100*
O=C(/C=C/c1cccnc1)c1cccc(O)c1	21µM*	?	?	?	-3
